Data on 40 compounds can be found in PubChem BioAssay (Tox21).

Activity calls are given as the source filed them. The call rests on the fitted dose curve; in most records, active means well fitted curve in the direction sought with a large enough effect in the repeat runs; inconclusive means weak or mixed curves; inactive means flat fitted curve, though single readings scatter. Positions of bridges follow the written chain, without caps; N, C: chain ends. Non-standard residues stand in square brackets, D forms with d. Residues, ends and D or L forms follow the SMILES beside them. *: point of attachment. Dab(CH2SO3H) = N[C@@H](CCNCS(=O)(=O)O)C(=O)O; X3 = CC[C@@H](C)CCCCC(=O)*; Dab = NCC[C@H](N)C(=O)O
On the % scale 0 is the no-effect control and ±100 the full control effect.

This assay can be described thus: qHTS assay to test for compound auto fluorescence at 535 nm (green) in HEK293 cell free culture (AID 720682). The following applies: cell-free medium, green autofluorescence 485/535 nm, active compounds read high; series mostly up to 46 µM; activity change: at the top concentration. The source says:
U.S. Tox21 Program National Center for Advancing Translational Sciences [NCATS] NIH Chemical Genomics Center [NCGC] U.S. Environmental Protection Agency [EPA] National Institutes of Environmental Health Sciences [NIEHS] National Toxicology Program [NTP] U.S. Food and Drug Administration [FDA] Tox21 Assay Overview: Compound auto fluorescence often interferes with screening of the compound library against various biological targets and signaling pathways. Some of these compounds may have fluorophoric properties. Such properties may interfere with the assay outputs resulting in false positives and/or negatives. To decrease such complications and ensure the compound activities are relevant in terms of biological response, the Tox21 10K compound library was screened for auto fluorescence. From the fluorophores used as reporter signals in our screening assays, the auto fluorescence equivalencies of compounds against three fluorophores have been evaluated: Triamterene, Fluorescein and Rose Bengal sodium for blue, green and red fluorescence, respectively. The fluorescence intensities were measured using Excitation/Emission wavelengths at 405/460nm, 485/535nm and 540/590nm for blue, green and red labels, respectively. This assay includes the green fluorescence data.
Tox21 Assay Protocol Summary: 5 uL of culture medium (DMEM containing 10% FBS) per well was dispensed into black wall/clear bottom 1536-well plates using a Multidrop Combi Dispenser (ThermoFisher Scientific, Waltham, MA). After 23 nL compound or DMSO vehicle was transferred into assay plate by a pintool work station (Kalypsys, San Diego, CA), fluorescence intensities in the assay plates were measured by an Envision (PerkinElmer, Shelton, CT) plate reader using three labels for measuring blue, green and red fluorescence at […] 460, 535 and 590nm respectively.
Regarding `CCOc1ccc(S(=O)(=O)O)c2cccnc12`, the “activity change” value was 0.0171% (inactive).

Take `CCCCCCCCCCCCN1CCCC1=O`: the “activity change” value was -0.0242% [at 91.3 µM] (inactive).

Turning to `NC(=O)[C@H]1O[C@@H](O)[C@H](O)[C@@H](O)[C@@H]1O`, the “activity change” value is 0.0418% (inactive).

In the case of `NCc1cccc(C2CCN(C(=O)c3ccc(C#Cc4ccccc4F)o3)CC2)c1`, the “activity change” value is 0.105% [at 91.3 µM] (inactive).

For `C1CCc2nnnn2CC1`, the “activity change” value was 0.0501% (inactive).

For `C=CCN1C(=O)C(CC(C)C)NC1=S` (stereo not given), the result was inactive.

As for `Oc1ccc(Cl)cc1C1CCCC1`, the “activity change” value is -0.0001% [at 91.3 µM] (inactive).

For `CC[C@@]1([C@@H]2O[C@@H]([C@H]3O[C@@](O)(CO)[C@H](C)C[C@@H]3C)C[C@@H]2C)CC[C@H]([C@]2(C)CC[C@]3(C[C@H](O)[C@@H](C)[C@@H]([C@@H](C)[C@@H](OC)[C@H](C)C(=O)O)O3)O2)O1` (stereo in doubt), the compound was classed as inactive.

With `CNC(=O)OCc1cccc(COC(=O)NC)n1`, the “activity change” value was -0.019% (inactive).

In the case of `CCCCC[C@H](O)/C=C/[C@@H]1[C@@H](C/C=C\CCCC(=O)O)[C@@H](O)C[C@H]1O`, the outcome was inactive.

In the case of `Nc1c(CC(=O)O)cccc1C(=O)c1ccccc1`, the call was inactive.

`CC[C@@H](C)CCCCC(=O)N[C@@H](CCNCS(=O)(=O)O)C(=O)N[C@H](C(=O)N[C@@H](CCNCS(=O)(=O)O)C(=O)N[C@H]1CCNC(=O)[C@H]([C@@H](C)O)NC(=O)[C@H](CCNCS(=O)(=O)O)NC(=O)[C@H](CCNCS(=O)(=O)O)NC(=O)[C@H](CC(C)C)NC(=O)[C@@H](CC(C)C)NC(=O)[C@H](CCNCS(=O)(=O)O)NC1=O)[C@@H](C)O` (X3-[Dab(CH2SO3H)]T[Dab(CH2SO3H)][Dab][Dab(CH2SO3H)][dL]L[Dab(CH2SO3H)][Dab(CH2SO3H)]T; lactam 4-C): the “activity change” value is 0.205% (inactive).

With `CC(Cc1ccc(O)c(O)c1)C(C)Cc1ccc(O)c(O)c1` (stereo not given), the “activity change” value was 0.118% [at 91.3 µM] (inactive).

In the case of `FC(F)(F)C(F)(F)C(F)(F)C(F)(F)C(F)(F)F`, the “activity change” value was -0.0296% (inactive).

Regarding `CCOC(=O)[C@H](CCc1ccccc1)N[C@@H](C)C(=O)N1[C@H](C(=O)O)C[C@H]2CCCC[C@@H]21`, the result was inactive.

As for `COC(=O)C[C@](O)(CCCC(C)(C)O)C(=O)O[C@@H]1C(OC)=CC23CCCN2CCc2cc4c(cc2[C@H]13)OCO4` (stereo not given in full), the compound was called inactive.

For the compound `CN[C@@H]1[C@@H](O[C@H]2O[C@H](CO)[C@@H](N)[C@H](O)[C@H]2O)O[C@H]2C[C@@H](N)[C@@H](O[C@H]3[C@H](O)[C@@H](O)[C@H](N)C[C@@H]3N)O[C@@H]2[C@@H]1O`, the “activity change” value is -0.0311% [at 18.6 µM] (inactive).

Regarding `CCCCCCCC/C=C\CCCCCCCC(=O)N(CCO)CCO`, the “activity change” value was -0.0237% [at 91.3 µM] (inactive).

For the compound `CCCCCCCCCCCCCCCCCCOCC(COP(=O)([O-])OCC[N+](C)(C)C)OC` (stereo not given), the “activity change” value was 0.0805% (inactive).

On to `CCN(CC)CCn1c(=O)c(Cc2ccc(OC)cc2)nc2ccccc21`, for which the “activity change” value was -0.073% (inactive).

`COc1ccc(/C=C/C(=O)O)cc1`: the “activity change” value was -0.0906% (inactive).

Regarding `CNCC(=O)N[C@@H](CCCN=C(N)N)C(=O)N[C@H](C(=O)N[C@@H](Cc1ccc(O)cc1)C(=O)N[C@H](C(=O)N[C@@H](Cc1cnc[nH]1)C(=O)N1CCC[C@H]1C(=O)N[C@@H](C)C(=O)O)C(C)C)C(C)C`, the “activity change” value was 0.0452% (inactive).

In the case of `COC(=O)[C@H]1[C@H]2C[C@H]3c4[nH]c5ccccc5c4CCN3C[C@H]2CC[C@@H]1O`, the “activity change” value was 0.331% (inactive).

Regarding `C=C(Nc1ccc(OCC)cc1)Nc1ccc(OCC)cc1`, the compound was called inactive.

With `CC(=O)OCC(=O)[C@@]1(O)CC[C@H]2[C@@H]3C[C@H](C)C4=CC(=O)C=C[C@]4(C)[C@H]3[C@@H](O)C[C@@]21C`, the “activity change” value was 0.0083% (inactive).

As for `O=C[C@H](O)[C@@H](O)[C@@H](O)[C@H](O)CO`, the “activity change” value was -0.331% (inactive).

Turning to `CN=C(N)NCCC[C@H](N)C(=O)O`, the compound was classed as inactive.

Turning to `CN(Cc1ccccc1)Cc1ccccc1`, the “activity change” value is 0.101% (inactive).

For the compound `Nc1cc(Cl)c(NC2=NCCN2)c(Cl)c1`, the “activity change” value is -0.0084% (inactive).

As to `CCN1CCCC1CNC(=O)c1cc(S(=O)(=O)CC)ccc1OC` (stereo not given), the compound was classed as inactive.

Consider `OCC1(CO)COC(C(Cl)(Cl)Cl)OC1`, for which the “activity change” value was 0.112% (inactive).

Regarding `CC(C)OC(=O)Nc1ccc2nc(-c3cscn3)[nH]c2c1`, the “activity change” value was -0.0049% (inactive).

With `CCN(CC)CCNC(=O)c1ccc(NS(C)(=O)=O)cc1`, the “activity change” value was 0.0176% (inactive).

Turning to `CCCCCCCCCC[N+](C)(CCCCCCCCCC)CCC[Si](OC)(OC)OC`, the “activity change” value was -0.0567% [at 91.3 µM] (inactive).

In the case of `CC(C)=CCC/C(C)=C/CC/C(C)=C/CC/C=C(\C)CC/C=C(\C)CCC=C(C)C`, the compound was classed as inactive.

Regarding `CCC(O)c1ccccc1` (stereo not given), the “activity change” value was 0.156% (inactive).

Consider `N=C(N)n1cccn1`, for which the “activity change” value was 0.0574% (inactive).

For the compound `Cc1onc(-c2c(F)cccc2Cl)c1C(=O)N[C@@H]1C(=O)N2[C@@H]1SC(C)(C)[C@@H]2C(=O)O`, the compound was classed as inactive.

In the case of `C=C1C(CCl)(CCl)C2(Cl)C(Cl)C(Cl)C1(Cl)C2(Cl)Cl` (stereo not given), the compound was classed as inactive.

In the case of `CCc1ncnc2cc(OC)c(OC)cc12`, the “activity change” value is -0.0564% (inactive).
